Source: PubChem BioAssay
A selection: hits, their analogues and other compounds. The true share with any hit is near 3.5%.
TEAD-YAP block – TEAD-YAP interaction inhibition | HEK-TIYL cells, TEAD-Gal4/YAP UAS-luciferase luminescence | inhibition, % at 9.12 µM | 1.4% of 640,000 active; in the data active = inhibition above about 32%
MITF inh – human MITF inhibition, primary screen; O75030; AlphaScreen MITF homodimerization, bead proximity signal; inhibition, % at 2.6 µM; 0.91% of 650,000 active; in the data active = inhibition above about 50%
FBW7 activator – activators of human E3 ligase FBW7; Q969H0; AlphaScreen FBW7–phospho-cyclin E peptide binding, activator screen; normalized activity (activation), % at 26.1 µM; 0.13% of 650,000 active; AID 1259310; in the data active = normalized activity above about 1.9%;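 note: purified mutant Fbw7 with reduced substrate affinity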
Target sequence (Q969H0 whole entry, looked up): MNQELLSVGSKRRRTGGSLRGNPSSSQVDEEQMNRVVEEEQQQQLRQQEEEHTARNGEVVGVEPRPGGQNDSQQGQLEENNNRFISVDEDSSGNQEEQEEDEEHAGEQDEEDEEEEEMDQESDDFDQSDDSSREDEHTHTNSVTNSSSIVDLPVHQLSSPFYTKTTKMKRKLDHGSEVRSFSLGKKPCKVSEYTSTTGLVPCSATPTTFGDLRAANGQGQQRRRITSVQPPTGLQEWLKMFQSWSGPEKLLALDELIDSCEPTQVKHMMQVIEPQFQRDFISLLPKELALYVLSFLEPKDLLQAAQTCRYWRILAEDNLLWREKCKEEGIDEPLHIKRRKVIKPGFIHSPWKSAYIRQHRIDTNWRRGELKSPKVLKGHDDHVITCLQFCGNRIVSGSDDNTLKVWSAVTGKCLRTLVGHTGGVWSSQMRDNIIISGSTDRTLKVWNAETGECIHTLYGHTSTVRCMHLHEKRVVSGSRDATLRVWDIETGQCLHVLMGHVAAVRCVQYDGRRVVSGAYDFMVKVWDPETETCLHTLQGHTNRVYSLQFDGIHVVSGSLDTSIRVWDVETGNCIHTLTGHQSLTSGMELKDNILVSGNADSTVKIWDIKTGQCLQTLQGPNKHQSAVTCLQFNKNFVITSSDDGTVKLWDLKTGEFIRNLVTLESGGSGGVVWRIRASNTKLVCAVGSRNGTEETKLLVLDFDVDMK
GPR151 activ – activates the human receptor GPR151. activation, % at 11.2 µM. AID 1508602. PathHunter beta-arrestin GPR151 cells, luminescence. 1% of 650,000 active; in the data active = activation above about 4.9%
GPR151 confirm – human GPR151 activation, confirmation screen; shares compounds with GPR151 activ; GPR151 PathHunter beta-arrestin cells, luminescence, 90 min; % of EA-reagent control over plate median; activation, % at 11.2 µM; 6,700 tested, under 10 active;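 active = mean percent activation across replicates above the confirmation screen cutoff of 4.91%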
GPR119 ag – activates human GPR119 in a GPR151 counter-screen. activation, % at 11.2 µM. AID 1508611. GPR119 PathHunter beta-arrestin cells, luminescence, 90 min; 0 = compound-well median, 100 = enzyme-acceptor control. shares compounds with GPR151 activ. 0.3% of 6,700 active;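 active = mean percent activation in the counterscreen above 29.09%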;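 note: counterscreen on off-target GPR119 to flag nonselective hits from the GPR151 activator screen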
Large screens that a line does not name were inactive (follow-up assays come after a bar, where shown); ! = not active in a repeat.

Cc1ccc(CN2CCN(C/C(Cl)=C/c3ccccc3)CC2CCO)o1 (centres undefined)	GPR151 activ 5.4 | GPR151 confirm inactive | GPR119 ag inactive
O=C(Nc1ccc(I)cc1)C1C2CCCC1C2c1ccccc1 (centres undefined)	none
COc1ccc(-c2csc(/C(C#N)=C/Nc3ccc(F)c([N+](=O)[O-])c3)n2)cc1OC	GPR151 activ 5.2 | GPR151 confirm inactive | GPR119 ag inactive
CCC[C@@H]1NC(=O)[C@@H]2C[C@H](NCc3cc4ccccc4s3)CN2C1=O	GPR151 activ 5.6 | GPR151 confirm inactive | GPR119 ag inactive
COc1ccc(OC)c(NC(=O)c2ccc(C)o2)c1	none
O=C(NCc1ccccc1Br)c1ccco1	GPR151 activ 6.1 | GPR151 confirm inactive | GPR119 ag inactive
CCOc1ccccc1NC(=O)CN1CCN(c2nccn2-c2ccc(C)cc2)CC1	GPR151 activ 8.0 | GPR151 confirm inactive | GPR119 ag inactive
Fc1ccc(N2N=C(c3ccc(Cl)cc3)CC2c2ccc(Cl)cc2)c(Br)c1 (centres undefined)	none
S=c1nc2c(n[nH]1)c1ccccc1n2Cc1ccccc1	none
CC1(C)CC2CC(C)(CN2C(=O)COC(=O)/C(C#N)=C/c2ccc3c(c2)OCO3)C1 (centres undefined)	GPR151 activ 6.1 | GPR151 confirm inactive | GPR119 ag inactive
O=C(CSc1nnc(-c2ccccc2)o1)c1ccc2c(c1)OCCO2	none
O=C(Nc1ccccn1)c1nc[nH]c1C(=O)O	none
O=C(Cc1ccc(Br)cc1)OCc1cccc([N+](=O)[O-])c1	none
O=C(O)c1cc(-c2cccnc2)nc2ccc(Br)cc12	none
COc1ccc(C2=NS(=O)(=O)N(C)C(C(=O)N(C)C3CCCCC3)=C2)cc1	GPR151 activ 11 | GPR151 confirm inactive | GPR119 ag inactive
CCOc1ccc(CN2CCN(Cc3ccc(OC)c(OC)c3)CC2)cc1	none
C(=N\n1cnnc1)/c1ccc2c(c1)OCO2	none
COc1ccc(/C=C2\SC(=S)N(c3ccc(O)c(C(=O)O)c3)C2=O)cc1	none
Cc1cc(C)c2[nH]c(=O)c(CN(CCCO)Cc3nnnn3CCc3ccccc3)cc2c1	GPR151 activ 6.0 | GPR151 confirm inactive | GPR119 ag inactive
O=C(N/N=C/c1cccc2ccccc12)c1ccccc1[N+](=O)[O-]	GPR151 activ 10.8 | GPR151 confirm inactive | GPR119 ag inactive
CCC(=O)Nc1sc2c(c1C(=O)Nc1ccc(C)cc1)CCC2	none
Cc1cc(C)c(S(=O)(=O)Nc2ccc(O)c(C(=O)O)c2)cc1C	GPR151 activ 10.3 | GPR151 confirm inactive | GPR119 ag inactive
COc1ccc(-c2ccccc2)cc1N1C(=O)[C@@H]2C[C@H]1CN2Cc1c(C)nc2sccn12	none
COc1ccc(CCN(C)C2CCCN(Cc3ccoc3)C2)cc1OC (centres undefined)	none
N#CCSc1nc2cc(C(=O)N3CCCC3)ccc2c(=O)n1-c1ccccc1	none
O=C(O)COc1ccc(C2C3=C(CCCC3=O)OC3=C2C(=O)CCC3)cc1	GPR151 activ 6.2 | GPR151 confirm inactive | GPR119 ag inactive
O=C(CCCOc1ccccc1)Nc1ccc(S(=O)(=O)Nc2ncccn2)cc1	none
COCCNC(=O)c1cccc(OC2CCN(C(C)CSC)CC2)c1 (centres undefined)	GPR151 activ 7.0 | GPR151 confirm inactive | GPR119 ag inactive
Cc1ccc(-c2cc(C(F)(F)F)n3ncc(C(=O)N4CCN(C(c5ccccc5)c5ccccc5)CC4)c3n2)cc1	none
Cc1sc(NC(=O)c2cc3ccccc3oc2=O)nc1-c1ccc(Br)cc1	GPR151 activ 7.4 | GPR151 confirm inactive | GPR119 ag inactive
COCCNc1nc(-c2ccccc2F)nc2ccccc12	none
CC(=O)c1ccc2ccccc2c1OC(=O)c1ccc(Br)o1	GPR151 activ 6.3 | GPR151 confirm inactive | GPR119 ag inactive
N#Cc1c(-c2ccc(F)cc2)cc(-c2cccs2)nc1SCCCC(=O)c1ccc(F)cc1	none
COc1cc(/C=N/O)ccc1OCC(C)C	none
CC(=O)c1ccc(OCc2cc(C(=O)NC(C)CCn3cccn3)no2)cc1 (centres undefined)	GPR151 activ 6.3 | GPR151 confirm inactive | GPR119 ag inactive
C=CCOc1ccc(C(=O)N2CCN(c3ccc(OC)cc3)CC2)cc1	GPR151 activ 6.1 | GPR151 confirm inactive | GPR119 ag inactive
O=C(O)c1ccc(NC(=O)C2CC(=O)N(Cc3ccc4c(c3)OCO4)C(=Nc3cccc(C(F)(F)F)c3)S2)cc1 (centres undefined)	none
O=C(Nc1ccccc1F)C1CCCN(c2nnc(N3CCCC3=O)s2)C1 (centres undefined)	GPR151 activ 5.0 | GPR151 confirm inactive | GPR119 ag inactive
CSc1cccc(NC(=O)CN(C)S(=O)(=O)c2ccc3c(c2)C(C)(C)C(=O)N3C)c1	none
Cn1c(/C=C/c2ccco2)nc2ccccc21	none
COc1ccc(/C=C/C(=O)c2cccnc2)cc1OC	none
CCC(Sc1nc2cc(OC)c(OC)cc2c(=O)n1CCc1ccc(Cl)cc1)C(=O)Nc1cccc(Cl)c1 (centres undefined)	none
O=C(CCCC(=O)N/N=C/c1cccc([N+](=O)[O-])c1)N/N=C/c1cccc([N+](=O)[O-])c1	GPR151 activ 14 | GPR151 confirm inactive | GPR119 ag inactive
COc1ccccc1N1CCN(C(=O)CN(c2cc(C)cc(C)c2)S(C)(=O)=O)CC1	GPR151 activ 6.4 | GPR151 confirm inactive | GPR119 ag inactive
N#Cc1ccccc1CSc1ncnc2sccc12	GPR151 activ 5.1 | GPR151 confirm inactive | GPR119 ag inactive
CC(Oc1ccc(Br)cc1)C(=O)O/N=C(\N)c1cccc([N+](=O)[O-])c1 (centres undefined)	GPR151 activ 5.7 | GPR151 confirm inactive | GPR119 ag inactive
COc1cccc(CN2CCN(Cc3cc(Cl)c(O)c(OC)c3)CC2CCO)c1 (centres undefined)	GPR151 activ 6.3 | GPR151 confirm inactive | GPR119 ag inactive
Cc1cnc(Nc2ccc(-n3ccnc3)cc2)nc1NCCN(C(C)C)C(C)C	GPR151 activ 7.0 | GPR151 confirm inactive | GPR119 ag inactive
CCOC(=O)N1CCN(C(=O)C2CCCN(c3nn4c(=O)cc(C)nc4s3)C2)CC1 (centres undefined)	GPR151 activ 5.6 | GPR151 confirm inactive | GPR119 ag inactive
CC1=C(C(=O)OC2CCCCCCC2)C(c2ccccc2[N+](=O)[O-])CC(=O)N1 (centres undefined)	GPR151 activ 5.3 | GPR151 confirm inactive | GPR119 ag inactive
CC(C)c1ccc(-c2nn(-c3ccccc3)c(=O)c3ccccc23)cc1	GPR151 activ 5.2 | GPR151 confirm inactive | GPR119 ag inactive
COc1ccc(-c2nc(SCC(=O)Nc3ccc4c(c3)OCO4)n[nH]2)cc1	GPR151 activ 6.5 | GPR151 confirm inactive | GPR119 ag inactive
